SKKanGAS inh = S. pyogenes SKKanGAS growth inhibitors in kanamycin, primary screen, streptokinase expression inhibitor project, SKKanGAS strain, BacTiter-Glo luminescence | 300,000 tested, 1.3% active | AID 1662, 2009 | 6 h | inhibition, % at 7.5 µM;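 active means mean replicate score, as percent of positive control median, at least 50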;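 further: strain carries kanamycin resistance gene driven by streptokinase promoter and grows in 40 µg/ml kanamycin; loss of luminescence reflects streptokinase promoter inhibition or plain growth inhibition; 0% = median of DMSO wells and 100% = positive control at its reference dose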
Platelet DG rel = inhibitors of platelet dense granule secretion, primary screen, cell-based, MLPCN, human platelets. human platelet-rich plasma, SFLLRN dense granule ATP release, luminescence. inhibition, %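 (compounds screened at 7.5 µM in platelet-rich plasma)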. 300,000 tested, 0.22% active;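 active means mean replicate score, as percent of positive control, at or above 50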
WT yeast gro inh = growth inhibition of WT strain, primary screen, mitochondrial fusion inhibitor project, WT and mutant strains, chemical genetic. AID 1362, 2008. mitochondrial fusion phenotypic screen. inhibition, % at 10 µM. 190,000 tested, 2.1% active; in the data active means inhibition above about 58%; tested in S. cerevisiae
TPT1 inh = Candida albicans TPT1 enzyme inhibitors, primary screen, biochemical, fluorescence polarization. recombinant caTPT1, FP RNA substrate dephosphorylation. 300,000 tested, 0.81% active. tRNA 2'-phosphotransferase TPT1 (Candida albicans SC5314). inhibition, % at 5 µM;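 active means inhibition above the mean of all tested compounds plus 3 SD, set per screening campaign, cut at about 24% in these data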;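 further: plate controls were DMSO alone for no effect and ferristatin control at 100 nM for full effect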
Rtt109 Vps75 = inhibitors of C. albicans Rtt109/Vps75 HAT, primary screen, biochemical, ThioGlo CoA-SH fluorescence, plate reader; Histone acetyltransferase RTT109 (Candida albicans (strain SC5314 / ATCC MYA-2876)), …; purified Rtt109/Vps75, 4 h; inhibition, % at 34.9 µM; 330,000 tested, 0.16% active; AID 540336, 2011;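 active means inhibition of at least 50% in every replicate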
PHOSPHO1 block = PubChem AID 1565; inhibition, % at 13.3 µM; recombinant PHOSPHO1, absorbance phosphatase assay; 290,000 tested, 1.1% active; Phosphoethanolamine/phosphocholine phosphatase (Homo sapiens), Q8TCT1; in the data active means inhibition above about 60%
Target sequence (Q8TCT1 whole entry, looked up): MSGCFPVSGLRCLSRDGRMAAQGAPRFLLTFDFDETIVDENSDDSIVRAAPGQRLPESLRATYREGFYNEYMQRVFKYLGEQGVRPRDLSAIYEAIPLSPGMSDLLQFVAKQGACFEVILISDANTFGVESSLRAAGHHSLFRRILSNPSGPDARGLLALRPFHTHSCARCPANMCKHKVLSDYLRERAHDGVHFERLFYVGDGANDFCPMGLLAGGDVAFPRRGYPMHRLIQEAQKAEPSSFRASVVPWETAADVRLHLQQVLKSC
Starred values were filed as active, the others as inactive; x = no result given. This is a sample that favours compounds with a hit; in the whole collection about 3.9% have one here.

SMILES	SKKanGAS inh	Platelet DG rel	WT yeast gro inh	TPT1 inh	Rtt109 Vps75	PHOSPHO1 block
N#CC1=C(N)SC(N)=C(C#N)C1c1ccoc1	10	-7	-10	32*	x	21
Cc1ccc(S(=O)(=O)N2C(=S)SCC2(C)C)cc1	4	-13	-10	x	x	-7
Cc1nn(C(C)C(=O)NNC(=S)Nc2ccc(F)cc2)c(C)c1[N+](=O)[O-] (centres undefined)	-4	-1	-4	-2	-2	72*
C=CCn1c(/N=C/c2ccc(OC)cc2)nc2ccccc21	-2	-1	x	-2	-3	x
COc1ccccc1Nc1nc2c(s1)CCC2	0	2	4	6	-11	76*
O=C(Nc1ccc(-c2nc3ccccc3[nH]2)cc1)C1CCCO1 (centres undefined)	11	87*	69*	0	6	-10
CCOC(=O)c1sc2nc(CSc3ccccc3)nc(N3CCC(C(N)=O)CC3)c2c1C	15	-5	71*	-1	-2	-8
Cc1onc(-c2ccccc2)c1C(=O)NC(=S)NNC(=O)c1ccco1	78*	17	x	-5	23	-91
C=CCn1c(SCC(=O)Nc2cccc(C(=O)OC)c2)nnc1C(C)NC(=O)c1cccs1 (centres undefined)	-6	4	83*	-1	7	5
CNC(=O)c1c(NC(=O)c2ccc(N3C(=O)CCC3=O)cc2)sc2c1CCCC2	7	1	-1	1	-10	-24
COc1ccc(N2CCN(C(=O)c3cc(-c4ccc(F)cc4)[nH]c3C)CC2)cc1	13	-2	x	x	-1	31
COc1cc(/C=C2\C(=O)NN(c3ccccc3)C2=O)cc([N+](=O)[O-])c1O	3	1	-5	3	8	6
CCn1c(SCc2cccc(C)c2)nnc1-c1ccc(C)cc1	3	9	-3	-1	7	69*
O=C(NC1CCCCC1)NS(=O)(=O)c1ccc2c(c1)CCC2	x	x	x	x	-1	x
CCCn1c(SCC(=O)Nc2cc(S(=O)(=O)N3CCCCC3)ccc2C)n[nH]c1=O	x	x	x	x	-3	x
COc1ccc(N2CCN(C(=O)CSc3nnc(-c4cc5ccccc5cc4O)n3C)CC2)cc1	-3	9	13	5	-5	29
CN1CCN(C(=O)c2cnn3c(C(F)(F)F)cc(-c4ccc5c(c4)OCO5)nc23)CC1	-2	7	98*	-4	2	1
N#CC1=C2SCN(c3ccccc3)CN2C(=O)CC1c1ccccc1Cl (centres undefined)	11	-4	-4	4	4	86*
C=C(C)COc1ccc(-c2[nH]ncc2-c2ccc(Br)cc2)c(O)c1	65*	0	95*	-4	7	10
CCN(C(=O)c1ccc2c(=O)n3c(nc2c1)CCCCC3)c1cc(OC)ccc1OC	-10	-8	x	1	8	65*
COc1ccc(/C=C/C(=O)c2ccc(OC)cc2OC)c(OC)c1	-3	2	20	-1	1	12
Cc1c(CCC(=O)O)c(=O)oc2c(C)c3occ(-c4ccc(Cl)cc4)c3cc12	58*	4	x	x	1	-7
Cc1ccc(NC(=O)CCCn2c(=S)[nH]c3ccsc3c2=O)cc1C	4	-4	x	1	-5	-16
COc1ccc2c(c1)CCc1c(C(=O)N3CCCCCC3)noc1-2	-14	9	-3	-2	-6	-12
Cc1ccc(CNc2nc(-c3cccs3)nc3ccccc23)cc1	29	3	76*	-5	1	-14
CCCCNC(=O)N(O)C1N(/N=C/c2ccccc2OC)C(=S)SC1(C)C (centres undefined)	2	0	x	4	1	38
COc1ccc(N=Nc2cc(-c3ccccc3)ccc2O)cc1	56*	1	x	0	-2	5
CCOC(=O)c1sc2ncnc(NCC(c3cccs3)N(C)C)c2c1C (centres undefined)	53*	-2	14	17	6	3

Screens from PubChem BioAssay.
